The source of these data is PMC4336329 (PLoS ONE, 2015).

In all, about 310,000 compounds went through this assay and about 14,000 (4.5%) showed an effect of 50% or more. The effect is printed as a negative number. This excerpt belongs to a sample that is enriched for strong results.
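Further: peak tail current of the secondary pulse compared with the same well before compound.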

In this test the target is human ether-à-go-go-related gene (hERG) potassium channel (human, UniProt Q12809). Description: primary screen, population patch clamp on CHO cells stably expressing hERG; higher = less effect of the substance.
Chain of human ether-à-go-go-related gene (hERG) potassium channel (Q12809 whole entry, looked up): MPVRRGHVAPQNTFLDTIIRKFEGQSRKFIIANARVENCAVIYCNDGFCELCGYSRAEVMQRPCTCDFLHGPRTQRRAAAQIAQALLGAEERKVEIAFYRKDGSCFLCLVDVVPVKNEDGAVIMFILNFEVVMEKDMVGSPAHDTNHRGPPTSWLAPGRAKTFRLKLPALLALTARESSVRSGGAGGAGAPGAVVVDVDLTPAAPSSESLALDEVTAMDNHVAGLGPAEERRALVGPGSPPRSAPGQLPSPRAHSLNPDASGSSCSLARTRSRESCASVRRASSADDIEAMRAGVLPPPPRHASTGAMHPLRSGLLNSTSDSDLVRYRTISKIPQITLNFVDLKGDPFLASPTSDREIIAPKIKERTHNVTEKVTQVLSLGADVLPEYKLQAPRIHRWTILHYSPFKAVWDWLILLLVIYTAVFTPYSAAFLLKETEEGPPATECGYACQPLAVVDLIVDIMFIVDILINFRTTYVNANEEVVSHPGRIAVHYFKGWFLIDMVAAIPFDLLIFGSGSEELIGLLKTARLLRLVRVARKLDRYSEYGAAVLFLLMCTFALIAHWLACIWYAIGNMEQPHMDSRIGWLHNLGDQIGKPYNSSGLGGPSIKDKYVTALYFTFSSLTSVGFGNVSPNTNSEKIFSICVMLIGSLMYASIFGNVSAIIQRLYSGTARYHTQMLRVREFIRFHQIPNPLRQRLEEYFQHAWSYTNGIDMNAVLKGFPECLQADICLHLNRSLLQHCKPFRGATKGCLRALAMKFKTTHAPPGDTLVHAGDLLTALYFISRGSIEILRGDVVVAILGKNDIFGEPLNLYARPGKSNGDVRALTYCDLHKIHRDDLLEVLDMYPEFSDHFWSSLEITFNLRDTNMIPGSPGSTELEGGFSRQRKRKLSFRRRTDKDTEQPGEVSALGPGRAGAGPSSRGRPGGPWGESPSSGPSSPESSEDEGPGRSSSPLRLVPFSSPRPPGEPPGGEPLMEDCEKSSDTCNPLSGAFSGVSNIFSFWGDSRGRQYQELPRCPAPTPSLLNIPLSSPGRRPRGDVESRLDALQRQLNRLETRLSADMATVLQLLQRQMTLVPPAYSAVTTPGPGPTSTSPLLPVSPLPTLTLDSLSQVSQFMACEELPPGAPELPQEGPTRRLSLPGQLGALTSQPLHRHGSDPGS
As for `CCc1ccccc1NC(=O)CCS(=O)(=O)c1ccc(OC)cc1`, the “hERG current change (%, negative = inhibition) at 10uM” value was 7.48%.
For the molecule `CC(CCN1CCC(n2nccc2NC(=O)c2ccccc2Cl)CC1)c1ccccc1` (centres unmarked), the “hERG current change (%, negative = inhibition) at 10uM” value is reported as -82.7%.
The figure for `c1ccc2nc(N3CCOCC3)c(N3CCOCC3)nc2c1` is -1.12%; for `CCOc1ccccc1NC1=CC(=O)CC(c2ccccc2)C1` (centres unmarked) it is -16.9%; for `Cc1nc(NCCN2CCOCC2)c2oc3ccccc3c2n1.Cl` it is -31.5%.
The figure for `CC(C)C[C@H]1CN=C(Nc2ccccc2)N1CC(C)C` is -3.04%; for `CS(=O)(=O)N(CC(=O)NCCSCc1cccc(Cl)c1)c1ccccc1F` it is -20.2%.
The figure for `CCCn1c(SCC(=O)N2CCN(c3ccccc3)CC2)nc2ccccc2c1=O` is -56.7%; for `CCCCC(=O)NC(Nc1cc(C)ccn1)(C(=O)OCC)C(F)(F)F` (centres unmarked) it is 2.5%; for `Cc1sc2nc(C3CC3)nc(N3CCN(S(=O)(=O)c4ccc(F)cc4)CC3)c2c1C` it is -0.18%.
`COc1cc(/C=N/NC(=O)c2ccncc2)ccc1OCc1cnc(Cl)s1`: the “hERG current change (%, negative = inhibition) at 10uM” value is given as 2.43%.
With `Cc1ccc(C(CNC(=O)Nc2ccccc2)N2CCN(C)CC2)cc1` (centres unmarked) the figure was -28.9%; with `Cn1c(SCC(=O)O)nnc1-c1ccc(NC(=O)c2ccc(Cl)c(Cl)c2)cc1`, 7%.
With `CN(c1ccc(C(=O)NCc2cccnc2)cc1)S(=O)(=O)c1ccc(Cl)cc1` the figure was -15.8%; with `COc1ccccc1NC(=O)c1cnc2c(-c3ccccc3)c(C)nn2c1C`, 3.15%; with `O=C(NC1CC2CCCC(C1)N2Cc1ccccc1)c1cccc(Cl)c1` (centres unmarked), -57.9%.
The figure for `CCOc1ccc(C(=O)N2CCN(CCc3ccccc3)CC2)cc1OCC` is -78.8%.
Take `CSc1ccc(C(=O)C2CCCN(C(=O)c3ccc4c(c3)OCO4)C2)cc1` (centres unmarked): the “hERG current change (%, negative = inhibition) at 10uM” value was determined as -34%.
Turning to `COCn1ccnc1C(O)(c1ccc(OC)cc1)c1ccc(OC)cc1`, the “hERG current change (%, negative = inhibition) at 10uM” value amounted to 9.69%.
With `COc1ccccc1Cc1noc(COc2cccc(C)c2C)n1` the figure was 3.03%.
The figure for `C=CCc1cccc(/C=N/NC(=O)CNc2ccccc2)c1O` is -2.16%.
The figure for `CC1(C)CC(=O)C2=C(C1)c1c(ccc3ccccc13)NC2c1ccco1` (centres unmarked) is 14.1%; for `CCOc1ccccc1N(CC(=O)NC1CCCCC1)C(=O)CCC(=O)Nc1cc(C)ccn1` it is 3.35%.
